33 compounds from PubChem BioAssay (Tox21) can be followed below.

SMILES strings stand for the structures. Several values for one entry are separate records, joined by “and”; a condition that tells them apart may be missing. Identical values can stand only once. Inconclusive results are not listed. More than one record can exist for a structure, and the calls need not agree. Activity calls are given as the source filed them. Calls come from the whole dose curve; as a rule, active = well fitted curve in the direction sought with a large enough effect in the repeat runs; inconclusive = weak or mixed curves; inactive = no such curve, though single readings can be large; an effect the other way counts as inactive or inconclusive.

Assay [1] is described as follows: qHTS assay to identify small molecule agonists of the RXR signaling pathway - cell viability counter screen (AID 1159529). Note: nearly all actives have a fitted effect of over 50% in size. Note: potency is the fitted concentration of half-maximal effect. The method in brief:
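Luminescence from CellTiter-Glo (30 min, RT) measured viability in the same wells as the beta-lactamase reporter readout. Cells: GeneBLAzer RXR-alpha HEK 293T, 2% charcoal-stripped FBS. Compound exposure 16 hr, 37 C.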
Background: qHTS replaces the single test concentration by a dilution series.

The nature of assay [2]: qHTS assay to identify small molecule antagonists of the retinoid acid receptor (RAR) signaling pathway - cell viability counter screen (AID 1159551). Note: nearly all actives have a fitted effect of over 35% in size. The method in brief:
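Cells (C3RL4) are plated, incubated overnight, dosed with compound in DMSO, then given retinol at 1 uM final. After 6 h at 37 C, CellTiter-Glo is added and luminescence read following 30 min at room temperature.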

Assay [3] can be described thus: qHTS assay to identify small molecule antagonists of the estrogen related receptor (ERR) signaling pathway from Tox21 library - cell viability counter screen (AID 1224834). Note: nearly all actives have a fitted effect of over 30% in size. Note: potency is the fitted concentration of half-maximal effect. The method in brief:
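ERR cells, 2,000/well; 6 h settle at 37 C/5% CO2; pin-tool compound transfer in DMSO; 17.5 h at 37 C; CellTiter-Fluor, 30 min; fluorescence intensity.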

Assay [4] deals with Luciferin 4-monooxygenase (Photinus pyralis) (UniProt P08659). Kind of assay: qHTS assay to identify small molecule inhibitors of firefly luciferase (AID 1224835). Note: nearly all actives have a fitted effect of over 25% in size. Note: potency is the fitted concentration of half-maximal effect. The method in brief: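 Quantitative HTS format; KM concentrations of both substrates. Purified P. pyralis FLuc activity quantified from luminescence images.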
Chain of Luciferin 4-monooxygenase (Photinus pyralis) (P08659 whole entry, looked up): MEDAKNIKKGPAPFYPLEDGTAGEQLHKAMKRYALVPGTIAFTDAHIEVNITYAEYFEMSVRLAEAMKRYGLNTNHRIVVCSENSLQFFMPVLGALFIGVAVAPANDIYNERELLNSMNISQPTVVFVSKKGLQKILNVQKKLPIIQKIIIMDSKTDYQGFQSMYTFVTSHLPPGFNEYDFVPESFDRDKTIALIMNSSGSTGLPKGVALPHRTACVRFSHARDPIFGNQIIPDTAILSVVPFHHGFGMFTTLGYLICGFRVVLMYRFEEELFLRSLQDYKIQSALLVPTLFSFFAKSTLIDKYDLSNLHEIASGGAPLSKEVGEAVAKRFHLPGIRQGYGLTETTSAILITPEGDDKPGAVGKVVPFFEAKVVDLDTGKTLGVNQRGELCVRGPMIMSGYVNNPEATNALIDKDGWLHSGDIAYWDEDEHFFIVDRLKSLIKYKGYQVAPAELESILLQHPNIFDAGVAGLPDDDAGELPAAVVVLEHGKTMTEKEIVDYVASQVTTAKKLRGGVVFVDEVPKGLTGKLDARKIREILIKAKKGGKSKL
A short description of assay [5]: qHTS assay to identify small molecule agonists of the constitutive androstane receptor (CAR) signaling pathway - cell viability counter screen (AID 1224836). Note: series mostly up to about 92 µM; nearly all actives have a fitted effect of over 45% in size. The method in brief: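 Viability read-out: CellTiter-Fluor fluorescence after 23 h compound exposure at 37 C/5% CO2 in double-stable HepG2-CYP2B6-hCAR cells, with PK11195 present at 0.75 uM final; compounds tested in 15-point titration.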

Assay [6] is described as follows: qHTS assay to identify small molecule antagonists of the constitutive androstane receptor (CAR) signaling pathway - cell viability counter screen (AID 1224837). Note: series mostly up to about 92 µM; nearly all actives have a fitted effect of over 45% in size. The method in brief: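 Viability was measured with CellTiter-Fluor in a HepG2 line carrying stably transfected hCAR and a CYP2B6-2.2kb construct. Cells were exposed for 23 hr at 37 C to 15 compound concentrations with 50 nM CITCO as agonist.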

Assay [7] can be described thus: qHTS assay to identify small molecule antagonists of the retinoic acid receptor (RAR) signaling pathway (AID 1159552; note: nearly all actives have a fitted effect of over 50% in size; note: potency is the fitted concentration of half-maximal effect). The method in brief:
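Luminescence from a RARE luciferase reporter in C3RL4 cells served as read-out. Cells received compounds together with 1 uM final retinol and incubated 6 hr at 37 C before detection reagent was added for 30 min at room temperature.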

Assay [8] in a line: qHTS assay to identify small molecule agonists of the retinoic acid receptor (RAR) signaling pathway (AID 1159553). Note: potency is the fitted concentration of half-maximal effect. The method in brief: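 Seed C3RL4 reporter cells at 1,000 per well and incubate overnight at 37 C. Add compounds in DMSO, incubate 6 hr. Add luciferase reagent, wait 30 min at room temperature, read luminescence.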
Assay [9] in a line: qHTS assay to identify small molecule antagonists of the estrogen related receptor (ERR) signaling pathway - cell viability counter screen (AID 1224818). Note: series mostly up to about 46 µM. The method in brief: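 ERR cells, 2,000/well; 6 h settle at 37 C/5% CO2; compound pin transfer (DMSO); 17.5 h at 37 C; CellTiter-Fluor, 30 min, fluorescence read.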
Assay [10] is described as follows: qHTS assay to identify small molecule antagonists of the estrogen related receptor signaling pathway with the pleiotropic PPARgamma coactivator (PGC) cell viability counter screen (AID 1224822; note: series mostly up to about 46 µM). The method in brief:
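Multiplexed viability counter screen run in PGC/ERR cells treated with compounds for 17.5 h at 37 C; live-cell protease signal measured by CellTiter-Fluor fluorescence.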

With `CCCCC(CC)CO` (centres undefined), the Potency entry in assay [1], in [3], in [4], in assay [5] and in assay [6] was “inactive” throughout. The compound was called inactive in assay [2].

As to `CN(C)CCOCCN(C)C`, the Potency entry in [1], in assay [3], in assay [4] and in [5] was “inactive” throughout. The compound was called inactive in assay [2].

On to `CCCCCC1=CCCC1=O`, for which the Potency entry in assay [1], in [7], in [8], in [3], in [4] and in assay [5] was “inactive” in each case. In assay [6], the Potency result was “inactive”.

In the case of `CC1CCC2CC1C2(C)C` (centres undefined), the Potency entry in assay [1], in [3], in assay [4] and in [5] was “inactive” throughout. For the same compound, the compound was called inactive in [2].

With `Cc1cccc(O)c1`, the Potency result in [1], in assay [3], in assay [4] and in [5] was “inactive” in each case. Besides, the compound was classed as inactive in assay [2].

As for `CCCCC(CC)COC(=O)C(C#N)=C(c1ccccc1)c1ccccc1` (centres undefined), the Potency entry in assay [1], in [8], in assay [3], in [4] and in [5] was “inactive” in each case. Further, in assay [7], the Potency is 30.6 µM (active).

As to `CCCCCCCCCCCCCCO`, the Potency entry in [1], in assay [3], in assay [5] and in assay [6] was “inactive” throughout. In addition, the result in assay [2] was inactive. Moreover, the Potency in [4] was 22.7 µM (active).

`CC(C)CC(=O)CC(C)C`: the Potency result in assay [1], in assay [3], in assay [4] and in assay [5] was “inactive” in each case.

As for `Oc1cccc2ccccc12`, the Potency result in assay [1], in assay [3], in assay [5] and in assay [6] was “inactive” in each case. Further, the result in [2] was inactive.

For `Cc1cccnc1`, the Potency result in [1], in [3], in [4], in [5] and in assay [6] was “inactive” in each case.

For `CCCCCCCCCC`, the Potency result in assay [1], in [3], in assay [4] and in assay [5] was “inactive” throughout.

Take `CCCC(C)=O`: the Potency result in [1], in assay [7], in [8], in [3], in assay [4] and in assay [5] was “inactive” in each case.

As for `CCN(CC)c1ccc(C(=O)c2ccccc2C(=O)O)c(O)c1`, the call in assay [2] was inactive. The Potency entry in assay [7], in [3] and in assay [5] was “inactive” each time. Moreover, the Potency was 10.9 µM (active) and 34.4 µM (active) in assay [8]; 28.4 µM (active) and 25.2 µM (active) in assay [4].

For `c1ccc2scnc2c1`, the Potency entry in assay [1], in assay [7], in assay [8], in assay [3], in [4] and in assay [5] was “inactive” in each case. Besides, the Potency result in assay [6] was “inactive”.

Take `Cc1cc(C)c(C)cc1C`: the Potency result in assay [1], in assay [7], in [8], in [3], in assay [4] and in assay [5] was “inactive” throughout. Moreover, in assay [6], the Potency entry is “inactive”.

With `CCc1ccc(CCOc2ccc(CC3SC(=O)NC3=O)cc2)nc1` (centres undefined), the Potency result in assay [1], in assay [3], in [5] and in assay [6] was “inactive” throughout. Also, in assay [2], the outcome was inactive. The Potency in [4] was 31.7 µM (active) and 24.5 µM (active).

For the compound `Cc1cnc(C(=O)NCCc2ccc(S(=O)(=O)NC(=O)NC3CCCCC3)cc2)cn1`, the Potency entry in [1], in assay [8], in [3], in assay [4] and in [5] was “inactive” each time. Besides, the result in assay [9] and in assay [10] was inactive.

On to `CC1=CC(=O)NS(=O)(=O)O1`, for which the Potency entry in assay [1], in [3], in assay [5] and in [6] was “inactive” in each case. Besides, the result in assay [2] was inactive.

As for `O=C(O)c1cc(O)c(O)c(O)c1`, the Potency entry in assay [1], in assay [7], in [8] and in [5] was “inactive” each time. Besides, in [3], the Potency is 61.7 µM (active).

In the case of `CC(c1cc2ccccc2s1)N(O)C(N)=O` (centres undefined), the Potency result in assay [1], in assay [3], in assay [4] and in [5] was “inactive” throughout. In [2], the result was inactive.

`CC(O)COCC(C)O` (centres undefined): the Potency result in [1], in [3], in assay [4], in assay [5] and in [6] was “inactive” in each case. Moreover, the compound was classed as inactive in assay [2].

Turning to `O=C(O)CCCCCCCCCCC(=O)O`, the Potency result in assay [1], in assay [3], in [4] and in assay [5] was “inactive” throughout.

On to `CC[C@H](C)C(=O)O[C@H]1C[C@@H](C)C=C2C=C[C@H](C)[C@H](CC[C@@H]3C[C@@H](O)CC(=O)O3)[C@H]21`, for which the Potency was 8.83 µM (active) in [1]; 69.6 µM (active) and inactive in [3]. Also, the Potency result in assay [4], in assay [5] and in assay [6] was “inactive” in each case.

In the case of `CCCCCC(N)=O`, the Potency result in assay [1], in assay [3], in assay [4] and in assay [5] was “inactive” each time.

For `CC(C)(C)[C@@H](O)[C@@H](Cc1ccc(Cl)cc1)n1cncn1`, the Potency entry in [1], in assay [7], in assay [8], in assay [3], in [4] and in assay [5] was “inactive” throughout. In assay [6], the Potency entry was “inactive”.

Regarding `O=C(O)c1ccc(C(=O)O)cc1`, the Potency result in assay [1], in assay [3], in assay [4], in [5] and in [6] was “inactive” each time. For the same compound, in assay [2], the compound was classed as inactive.

With `OCc1cccnc1`, the Potency entry in assay [1], in assay [3], in assay [4] and in assay [5] was “inactive” throughout.

In the case of `COS(C)(=O)=O`, in assay [2], the call was inactive. The Potency entry in [3], in assay [4] and in [5] was “inactive” throughout.

In the case of `N[C@@H](Cc1cc(I)c(Oc2cc(I)c(O)c(I)c2)c(I)c1)C(=O)O`, the Potency entry in assay [7], in assay [8], in assay [3], in assay [4], in [5] and in assay [6] was “inactive” each time.

Regarding `O=S1(=O)CC=CC1`, the compound was classed as inactive in assay [2]. Besides, the Potency entry in assay [7], in assay [8], in [3], in assay [4], in assay [5] and in assay [6] was “inactive” in each case.

For `CC(C)(N)CO`, the compound was called inactive in assay [2]. The Potency entry in [3], in [4] and in assay [5] was “inactive” in each case.

Consider `CN(C)CCCN`, for which the call in [2] was inactive. The Potency entry in assay [3], in assay [4], in assay [5] and in assay [6] was “inactive” throughout.

With `O=S(=O)(O)c1ccc2ccccc2c1`, the call in assay [2] was inactive. Moreover, the Potency entry in assay [3], in [4], in assay [5] and in [6] was “inactive” in each case.
